# What was measured:
# Details in all cases: concentration: 1 μM, replicates: in singlicate; n = 1
# NEK4 = system: NEK4
# NEK5 = system: NEK5
# NEK6 = system: NEK6
# NEK7 = system: NEK7
# NEK9 = system: NEK9
# NIK = system: T1, NIK
# T1 construct: gene MAP3K14
# NIM1 = system: T2, NIM1
# T2 construct: gene MGC42105
# NLK = system: NLK
# OSR1 = system: T3, OSR1
# T3 construct: gene OXSR1
# PAK1 = system: PAK1
# PAK2 = system: PAK2
# PAK3 = system: PAK3
# PAK4 = system: PAK4
# PAK6 = system: PAK6
# PAK7 = system: PAK7
# PCTK1 = system: T4, PCTK1
# T4 construct: gene CDK16
# PCTK2 = system: T5, PCTK2
# T5 construct: gene CDK17
# PCTK3 = system: T6, PCTK3
# T6 construct: gene CDK18
# PDGFRA = system: PDGFRA
# PDGFRB = system: PDGFRB
# 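Also: KINOMEscan kinase panel screen.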
SMILES,%Inh (NEK4),%Inh (NEK5),%Inh (NEK6),%Inh (NEK7),%Inh (NEK9),%Inh (NIK),%Inh (NIM1),%Inh (NLK),%Inh (OSR1),%Inh (PAK1),%Inh (PAK2),%Inh (PAK3),%Inh (PAK4),%Inh (PAK6),%Inh (PAK7),%Inh (PCTK1),%Inh (PCTK2),%Inh (PCTK3),%Inh (PDGFRA),%Inh (PDGFRB)
CCC(=O)c1c(-c2ccccc2)c2cc(Cl)ccc2c(=O)n1Cc1cc(S(C)(=O)=O)n(CC(N)=O)n1,0%,0%,0%,0%,0%,0%,14%,0%,0%,32%,5%,0%,5%,1%,0%,0%,0%,13%,0%,10%
COc1cc2nccc(Nc3ccc(OCc4ccc(NC(C)=O)cc4)cc3)c2cc1OC.Cl [GW440135],0%,0%,0%,100%,94.8%,16%,24%,10%,0%,0%,0%,0%,9%,0%,0%,9%,0%,0%,93.1%,99.6%
CCn1c(-c2nonc2N)nc2ccccc21 [SB-693162/GW549034],11%,18%,17%,12%,0%,24%,2%,0%,24%,0%,27%,0%,0%,11%,11%,4%,0%,16%,41%,0%
CCCC(=O)Nc1n[nH]c2ncc(-c3cccc4ccccc34)cc12 [SB-642057],0%,9%,0%,0%,0%,11%,28%,24%,0%,4%,5%,0%,0%,0%,0%,27%,35%,34%,0%,12%
COC(=O)c1c(-c2ccccc2)c2cc(C)ccc2c(=O)n1Cc1ccccc1,0%,0%,0%,0%,0%,100%,0%,0%,0%,24%,20%,1%,0%,10%,0%,0%,0%,0%,42%,90%
CCc1ccc(-c2ccc3c(c2)-c2nn(C)cc2S(=O)(=O)N3C)cc1,0%,0%,0%,0%,0%,0%,0%,0%,0%,0%,11%,0%,0%,9%,0%,0%,0%,0%,0%,0%
CCn1c(-c2ccoc2)nc2cnccc21 [SB-733887],22%,4%,5%,0%,0%,21%,11%,7%,9%,12%,19%,0%,0%,0%,0%,9%,0%,1%,63%,9%
Nc1n[nH]c2ncc(-c3ccccc3)cc12 [SB-517081],26%,9%,0%,0%,7%,0%,28%,13%,0%,7%,17%,0%,0%,0%,0%,3%,0%,31%,51%,97.3%
COc1cccc(C2=C(N(C)c3ccccc3)C(=O)NC2=O)c1 [SB-334865],0%,0%,0%,0%,0%,100%,21%,29%,0%,1%,0%,1%,0%,0%,0%,0%,0%,0%,0%,7%
Cl.NS(=O)(=O)c1cccc(Nc2cc(-c3ccc(F)cc3)n[nH]2)c1 [GW824645],0%,0%,0%,0%,0%,45%,3%,0%,0%,4%,26%,0%,0%,4%,0%,0%,13%,5%,75%,96.1%
Cc1nnc(-c2ccc3ncn(-c4ccc(S(C)=O)cc4)c3c2)o1 (stereo not drawn),0%,0%,17%,2%,13%,3%,0%,0%,0%,8%,14%,0%,2%,4%,2%,0%,0%,14%,17%,30%
Cc1nnc(-c2ccc(C)c(-c3ccc(C(=O)O)cc3)c2)o1 [GW608005],14%,2%,0%,5%,2%,26%,13%,0%,2%,8%,9%,0%,0%,0%,0%,0%,0%,2%,0%,4%
C[C@@H]1CC[C@H](C(=O)NC2CCCCC2)CN1c1cc(-c2ccc3c(N)n[nH]c3c2)nc(N)n1 [GSK2291363],18%,22%,26%,0%,25%,32%,14%,7%,17%,15%,17%,0%,0%,3%,17%,2%,10%,32%,0%,34%
CN(C)c1cc(-c2ccc3c(N)n[nH]c3c2)nc(N)n1 [GSK2219329],0%,2%,0%,0%,0%,0%,21%,1%,0%,9%,0%,0%,0%,0%,15%,0%,0%,0%,0%,9%
CN1C(=O)C(Nc2cc(Cl)c(O)c(Cl)c2)=C(c2ccc(Cl)cc2)C1=O [SB-404321],0%,7%,0%,0%,0%,30%,0%,0%,0%,0%,2%,0%,34%,0%,5%,0%,5%,0%,0%,0%
O=C(NCCNc1ccnc(Nc2ccc(F)cc2)n1)Nc1ccc2c(c1)OCO2 [GSK1379882],0%,15%,0%,0%,12%,22%,18%,0%,0%,0%,0%,0%,0%,12%,7%,14%,0%,0%,6%,53%
O=C(Nc1n[nH]c2cc(-c3ccccc3F)ccc12)C1CC1 [SB-733371],0%,0%,0%,11%,0%,0%,0%,15%,0%,0%,0%,0%,0%,0%,9%,0%,9%,0%,16%,46%
Fc1cccc(CSc2nnc(-c3ccc4c(c3)CCO4)o2)c1,20%,6%,10%,13%,12%,0%,0%,0%,3%,28%,62%,19%,23%,35%,5%,18%,1%,0%,26%,0%
CCCNC(=O)Nc1ccc(Oc2ncnc3ccn(C)c23)cc1,0%,0%,13%,0%,11%,0%,0%,0%,17%,17%,30%,0%,0%,12%,5%,15%,8%,0%,54%,46%
CCS(=O)c1ccc(-c2coc3ccc(-c4nnc(C)o4)cc23)cc1 (stereo not drawn),0%,0%,0%,0%,0%,0%,11%,0%,0%,0%,0%,33%,0%,20%,0%,0%,0%,2%,0%,0%
COc1cc(Nc2ccnc3ccc(C(F)(F)F)cc23)cc(OC)c1OC [GW577382],5%,13%,2%,3%,13%,0%,85%,73%,14%,0%,0%,31%,4%,0%,7%,0%,0%,7%,0%,36%

SMILES,%Inh (NEK4),%Inh (NEK5),%Inh (NEK6),%Inh (NEK7),%Inh (NEK9),%Inh (NIK),%Inh (NIM1),%Inh (NLK),%Inh (OSR1),%Inh (PAK1),%Inh (PAK2),%Inh (PAK3),%Inh (PAK4),%Inh (PAK6),%Inh (PAK7),%Inh (PCTK1),%Inh (PCTK2),%Inh (PCTK3),%Inh (PDGFRA),%Inh (PDGFRB)
O=C(Nc1n[nH]c2nc(-c3ccccc3)c(Br)cc12)C1CC1 [SB-708998],3%,2%,0%,0%,3%,31%,9%,33%,11%,10%,10%,9%,0%,0%,0%,0%,0%,0%,20%,93.7%
COc1cc2ncn(-c3cc(OCc4ccc(S(C)(=O)=O)cc4)c(C(N)=O)s3)c2cc1OC [GW869979],14%,20%,1%,0%,0%,7%,45%,4%,25%,0%,0%,0%,0%,0%,0%,19%,0%,26%,30%,11%
O=c1cc(N2CCOCC2)nc2n(Cc3ccc(F)c(Cl)c3)ccn12 [GSK2297099],0%,9%,0%,61%,64%,0%,17%,14%,6%,5%,5%,0%,0%,13%,11%,6%,10%,2%,7%,17%
COc1cc(Nc2nccc(N3CCC(NC(=O)C4COc5ccccc5O4)C3)n2)cc(OC)c1OC (stereo not drawn) [GSK1379761],7%,97.3%,21%,49%,37%,42%,28%,5%,2%,0%,0%,10%,0%,0%,3%,4%,0%,10%,1%,45%
CCC(=O)c1c(-c2ccccc2)c2cc(Cl)ccc2c(=O)n1Cc1ccc(C(=O)O)cc1,0%,0%,0%,0%,0%,0%,0%,0%,0%,0%,0%,0%,0%,0%,0%,0%,0%,0%,19%,58%
O=C(Nc1ccc2c(c1)OCO2)NC1CCN(c2ccnc(NCc3ccc(F)cc3)n2)CC1 [GSK1379859],23%,17%,0%,0%,11%,12%,0%,11%,3%,0%,0%,14%,0%,0%,0%,0%,0%,0%,0%,12%
COc1cccc(C2=C(Nc3cccc(C(=O)O)c3)C(=O)NC2=O)c1 [SB-390770],0%,14%,1%,0%,9%,0%,0%,8%,16%,0%,0%,25%,0%,0%,0%,0%,0%,0%,3%,0%
COc1ccc(Nc2nccc(N3CCC(NS(=O)(=O)c4ccc(NC(C)=O)cc4)C3)n2)cc1 (stereo not drawn) [GSK1379729],3%,33%,11%,3%,5%,17%,11%,13%,20%,6%,0%,7%,0%,0%,0%,0%,0%,6%,23%,15%
Cc1cccc(-c2nc(Nc3ccc4c(cnn4C)c3)c3ccccc3n2)n1 [GW876731],0%,49%,12%,2%,5%,11%,16%,25%,0%,6%,33%,0%,17%,14%,0%,0%,0%,11%,9%,1%
COc1ccc(-n2cnc3c(N)ncnc32)cc1 [SKF-97236],0%,0%,5%,0%,17%,0%,12%,0%,14%,0%,0%,28%,0%,16%,0%,0%,0%,0%,63%,95.1%
Cc1nn2c(=O)cc(N3CCOCC3)nc2n1Cc1cccc(Cl)c1Cl [GSK2342769],9%,0%,0%,0%,0%,0%,12%,0%,8%,9%,2%,0%,0%,0%,0%,4%,0%,15%,0%,16%
COc1ccc(CNC(=O)NC2CCN(c3ccnc(Nc4ccc(F)cc4)n3)C2)cc1 (stereo not drawn) [GSK1379706],0%,35%,21%,0%,0%,26%,0%,37%,0%,0%,0%,0%,0%,0%,3%,0%,18%,39%,14%,43%
Cc1nc(N(C)[C@H]2CN(C(=O)CC#N)CC[C@H]2C)c2cc[nH]c2n1,4%,11%,7%,0%,0%,0%,0%,7%,0%,0%,0%,0%,0%,2%,15%,0%,0%,0%,0%,0%
COc1cc(OC)cc(-c2cc3cnc(N)nc3nc2NC(=O)NC(C)(C)C)c1,0%,0%,0%,1%,0%,1%,0%,0%,0%,0%,0%,0%,0%,0%,9%,0%,0%,0%,0%,0%
Cc1c(Cn2c(C)nn3c(=O)cc(N4CCO[C@H](C)C4)nc23)cccc1C(F)(F)F [GSK2373690],31%,0%,1%,0%,0%,2%,0%,27%,22%,0%,3%,7%,0%,0%,0%,0%,0%,26%,0%,14%
Cc1ccc(-c2ccc3c(ccc4sc5c(c43)NC[C@@H](C)N=C5N(C)C)n2)cn1,0%,0%,0%,0%,0%,0%,0%,0%,0%,0%,0%,0%,0%,0%,10%,0%,0%,9%,0%,0%
Nc1ncnc2c1ncn2-c1cccc(F)c1 [SKF-97560],21%,25%,0%,0%,0%,18%,48%,0%,28%,5%,0%,0%,5%,12%,3%,27%,1%,10%,43%,58%
COC(=O)c1c(-c2ccccc2)c2cc(Br)ccc2c(=O)n1Cc1ccc(S(C)(=O)=O)cc1,17%,0%,20%,3%,6%,0%,15%,0%,4%,24%,17%,26%,6%,35%,2%,23%,5%,0%,8%,73%
O=C(NCc1cccs1)c1cc(C(=O)c2c(Cl)cccc2Cl)c[nH]1 [GW823670],0%,17%,0%,0%,0%,0%,2%,0%,0%,5%,38%,10%,0%,0%,0%,0%,0%,13%,0%,0%
Cc1cccc(-c2cc(-c3c[nH]nc3-c3ccccn3)ccn2)c1 [GW679395],0%,7%,0%,0%,0%,19%,6%,32%,0%,24%,22%,1%,0%,0%,0%,5%,0%,1%,0%,61%
COc1ccc(-c2cc3c(C)nc(N)nc3n([C@H]3CC[C@H](O)CC3)c2=O)cn1,0%,0%,0%,0%,0%,2%,0%,13%,0%,7%,11%,0%,21%,0%,0%,0%,0%,0%,0%,0%

# Reference: PMC5540273 (PLoS ONE, 2017)
